Compounds with a hit are over-represented: about 19% of the library has one in this group of screens.
HT1080NT lethal = kills 2HG-producing HT-1080-NT fibrosarcoma cells | HT-1080-NT fibrosarcoma viability, CellTiter-Glo ATP luminescence, 48 h | Potency, µM (highest dose often 46.1 µM), without a hit: at the highest dose activity, negative = less viability, actives largely listed as cytotoxic | hit rate 1.6% among 360,000 | AID 686970;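 also: NT is the 2HG producing partner of a matched IDH1 knockdown line; potency is read from the fitted curve at half-maximal effect; 0% = DMSO-treated cells and -100% = media-only wells without cells; nearly all actives have a fitted effect of over 55% in size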
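HT-1080-NT; 750 cells/well; 5% FBS RPMI; 48 h compound, 37 degrees C; CellTiter-Glo luminescence; curve fitting and curve-class assignment.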
TDP1 cell noCPT = qHTS for Inhibitors of human tyrosyl-DNA phosphodiesterase 1 (TDP1): qHTS in cells in absence of CPT; DT40 Tdp1-/- hTDP1 cells, no CPT, ATP luminescence, 48 h; Potency, µM (doses to about 46.2 µM), for inactives: at the top dose activity change, negative = growth inhibition, usual class: inhibitors; hit rate 15% among 420,000; also: potency is read from the fitted curve at half-maximal effect; nearly all actives have a fitted effect of over 55% in size
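Chicken DT40 Tdp1-/- cells complemented with human TDP1, screened without camptothecin (DMSO vehicle only), 400 cells/well. Compounds pin-transferred, cells incubated at 37 °C for at least 48 hr. Growth read as ATP-dependent luminescence (CellTiter-Glo, 30 min at RT).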
HT1080 IDH1KD tx = HT-1080 IDH1 knockdown cell toxicity (counter line); HT-1080 IDH1 knockdown viability, ATP luminescence, 48 h; Potency, µM (series often up to 46.1 µM), for inactives: at the highest dose activity, negative = toxicity, hits mostly cytotoxic; hit rate 2% among 360,000; AID 686971;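 also: potency is read from the fitted curve at half-maximal effect; 0% = DMSO wells and -100% = cell-free medium wells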
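IDH1KD HT-1080 cells, 750/well, RPMI + 5% FBS; compound pinned after 2 h settling; 48 h, 37 °C; CellTiter-Glo luminescence; % activity normalised to DMSO and no-cell wells; curves fitted, classed by r2 and efficacy.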
DT40 TDP1 CPT = growth inhibition of DT40 Tdp1-/-;hTDP1 cells with camptothecin (screen for TDP1 inhibitors); chicken DT40 Tdp1-/-;hTDP1 cells + 20 nM CPT, ATP luminescence, 48 h; Potency, µM (highest dose often 46.2 µM), inactives show top-dose activity change, negative = growth inhibition, actives largely listed as inhibitors; hit rate 12% among 420,000; also: potency is read from the fitted curve at half-maximal effect; nearly all actives have a fitted effect of over 55% in size
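Chicken DT40 Tdp1-/- cells complemented with human TDP1, 400 cells/well, exposed to compounds plus 20 nM camptothecin for at least 48 h at 37 C; viability read as ATP content by CellTiter-Glo luminescence.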
IL-1B inflam inh = inhibitors of inflammasome signaling (IL-1 beta secretion). THP-1 LPS/ATP IL-1B secretion, AlphaLISA, 16 h; active compounds read low. activity change, % at 57.5 µM. hit rate 4.7% among 360,000; in the data active = activity change below about -50%; inconclusive = mostly about -30% to -49%
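THP-1 cells pretreated 1 hr with compounds (up to 57.5 uM final), then stimulated with LPS (250 ng/mL final) plus ATP (1.25 mM final); secreted IL-1B measured by AlphaLISA after 16 hr, decreased signal indicating inhibition.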
The depositor's hits bear a star; ? = inconclusive; . = not tested or not shown; [ ] = dose if it differs, or a comment. Unless noted, calls follow the shape of the dose curve; as a rule, active = well fitted curve in the direction sought with a large enough effect; inconclusive = small, poorly fitted or top-dose-only effect, or another doubt; inactive = no such curve, though single readings can be large; an effect the other way counts as inactive or inconclusive. Unless noted, % is scaled to controls: 0 for no effect and ±100 for the full control effect.

SMILES | HT1080NT lethal | TDP1 cell noCPT | HT1080 IDH1KD tx | DT40 TDP1 CPT | IL-1B inflam inh
Cc1cccc(CN2CCN(C(=O)Cc3ccccc3)CC2)c1 | 16.2% | -23.9% | 5.4% | 1.3% | -15.0
Cc1cc2cc(CNC(=O)Nc3ccc(Cl)c(Cl)c3)ccc2n1C | 4.2% | ? | -8.1% | -19.0% | -3.5
CCOC(=O)c1c(C)n(Cc2ccco2)c2c1cc(O)c1ccccc12 | -16.8% | ? | -5.7% | ? | 2.8
CC1=C2C(=O)C3C(CC=C4CC(O)CCC43C)C2CCC12OC1CC(C)CNC1C2C (stereo not drawn) | -0.2% | -15.4% | -1.1% | -13.4% | 18.1
Cc1cccc(C)c1-n1nnnc1C(C1CC1)N1CCC(n2c(=O)[nH]c3ccccc32)CC1 (stereo not drawn) | 6.6% | ? | 5.5% | ? | -10.6
CC(C)CN1CCC2(CC1)CCN(C(=O)Oc1ccccc1)CC2 | . | 1.4% | . | -0.8% | .
CCCC(C)(COC(N)=O)COC(N)=O | . | -7.8% | . | -12.3% | .
C=C(C)[C@H]1CN[C@H](C(=O)O)[C@@H]1CC(=O)O | . | 0.5% | . | 1.5% | .
O=C(NCc1cccnc1)C1CCN(S(=O)(=O)c2cc([N+](=O)[O-])ccc2Cl)CC1 | 0.0% | 18.4µM* | -15.5% | ? | 8.3
COC(=O)C1=C(c2ccc(OCc3ccccc3)cc2)C[C@@H]2CC[C@H]1N2C(=O)NCc1ccc(C(C)(C)C)cc1 | -16.1% | 9.2µM* | -27.2% | 11.6µM* | 36.8
COC(=O)C1=C(c2ccc(OCc3ccccc3)cc2)C[C@@H]2CC[C@H]1N2C(=O)NCc1ccc(OC)cc1 | -11.5% | 6.51µM* | -29.1% | 7.31µM* | 0.0
O=c1[nH]c2ccccc2n1C1CCN(C(c2cc3ccccc3o2)c2nnnn2-c2ccc3c(c2)OCCO3)CC1 (stereo not drawn) | ? | 14.6µM* | 18.4µM* | ? | ?
C=CCC1([C@H](C)CCC)C(=O)NC(=O)NC1=O | . | -25.6%[92.5 µM] | . | -20.1%[92.5 µM] | .
CC1CCC(C(C)C)C(OC(=O)Cn2c(COc3ccccc3)[n+](C)c3ccccc32)C1 (stereo not drawn) | 11.6µM* | 1.03µM* | 11.6µM* | 0.581µM* | -105.4*
N#Cc1ccc(CN2CCC3(CC2)CCN(C(=O)Oc2ccccc2)CC3)cc1 | . | -21.4% | . | -1.1% | .
O=C(CSc1nc2ccccc2c(=O)n1-c1ccccc1)Nc1ccc2c(c1)CCC2 | -1.9% | 20.6µM* | -0.2% | ? | 42.8
Cc1ccc(/C=C/C(=O)C2C(=O)c3ccccc3C2=O)cc1 | -23.9% | ? | -2.5% | 16.4µM* | 12.0
O=C1NC(=O)C(=Cc2ccc(-c3ccc(Cl)cc3)o2)C(=O)N1 | 1.3% | 8.2µM* | 6.7% | 5.8µM* | -108.0*
O=C(O)c1cc(Oc2ccc(C(F)(F)F)cc2Cl)ccc1[N+](=O)[O-] | 9.7% | 8.1% | -0.9% | -0.3% | 4.6
COC(=O)C1=C(c2cccc(OCc3ccccc3)c2)C[C@@H]2CC[C@H]1N2C(=O)NCc1cc(C)oc1C(F)(F)F | -1.1% | ? | -0.5% | 23.1µM* | -14.0
C=Cc1cc(OC)c2c(c1)c(=O)oc1c2cc(OC)c2c(O)ccc(C3OC(C)C(O)C(C)(O)C3O)c21 (stereo not drawn) | 9.2µM* | 0.206µM* | 1.46µM* | 0.164µM* | -100.5*
Cc1ccc(Cn2cccc(C(=O)Nc3ccc4c(c3)OCO4)c2=O)cc1 | . | -17.4% | . | -23.8% | .
O=C(COc1ccc(Cl)cc1)N(c1ccccc1Cl)C1CN2CCC1CC2 (stereo not drawn) | ? | 16.4µM* | 16.4µM* | 23.1µM* | -75.0*
c1ccc(N2CCC3(CCNCC3)CC2)cc1 | . | 18.4µM* | . | -101.6% | .

Compound activity: PubChem, National Center for Advancing Translational Sciences (NCATS)
